Assay outcomes as filed in PubChem BioAssay.
14-3-3 Bad PPI = disrupts binding of bovine 14-3-3 zeta to phospho-Bad peptide; TR-FRET 14-3-3zeta/Dy647-pBad peptide displacement, 1 h; inhibition, % at 21.7 µM; AID 781; P63103; 220,000 compounds, 0.71% hits;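 active = inhibition above about 70%, limit read from the data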;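 also: 0% = full 14-3-3 plus peptide FRET controls and 100% = background without 14-3-3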
eIF4E 4G PPI = blocks eIF4E binding to eIF4G. P63073+Q04637. TR-FRET eIF4E-eIF4GI(517-606) binding, 2 h. inhibition, % at 21.7 µM. 220,000 compounds, 0.37% hits. AID 782;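 also: 0% = full FRET control wells and 100% = background wells lacking eIF4GI fragment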
Mcl1 Bid PPI = Mcl-1/Bid interaction inhibition. Q07820. TR-FRET Mcl-1/Bid-Dy647 peptide binding, 1536-well. inhibition, % at 21.7 µM. 220,000 compounds, 0.97% hits. AID 1021;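 active = compounds that cut the binding signal by more than half at the single screening dose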;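 also: His-tagged Mcl-1 with europium anti-His antibody binding Bid BH3 peptide; 0% = Mcl-1 plus peptide wells and 100% = peptide-only wells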
Mcl1 Noxa PPI = disrupts binding of human Mcl-1 to Noxa peptide; TR-FRET Mcl-1/Noxa peptide binding, 2 h; inhibition, % at 21.7 µM; 220,000 compounds, 1.5% hits;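 active = compounds that cut the protein-peptide binding signal by more than 50% relative to plate controls in a single-dose test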;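 also: His-tagged Mcl-1 with rhodamine Noxa BH3 peptide and terbium anti-His antibody; 0% = Mcl-1 plus Noxa peptide wells and 100% = peptide-only wells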
NCF1 inh = inhibitors of human p47phox binding | p47phox/p22phox peptide binding, fluorescence polarization, 2 h | inhibition, % at 24.7 µM | 220,000 compounds, 0.53% hits | AID 1274;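 also: 0% = p47phox with labelled peptide and 100% = labelled peptide alone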
Mcl-1 Bim block = disrupts Bim peptide binding to human Mcl-1; inhibition, % at 10 µM; 190,000 compounds, 0.1% hits; Q07820; Bead-based flow cytometry, Bim peptide-Mcl-1 binding; in the data active = inhibition above about 40%;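 also: 0% = no compound tracer wells and 100% = peptide blocker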
* hit, by the source's call; · = no result given; [ ] = another dose, or the depositor's remark. Most compounds without a hit are left out; they make up all but 3.4% or so of the library.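 The calls were made as follows, unless noted: active = inhibition above about 30% (limit read from the data); inactive = the rest.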

SMILES	14-3-3 Bad PPI	eIF4E 4G PPI	Mcl1 Bid PPI	Mcl1 Noxa PPI	NCF1 inh	Mcl-1 Bim block
CC(=O)CSc1nnc(-c2cnccn2)n1-c1ccccc1	-1	-4	-16	9	40*	2
COc1ccc(C)cc1NC(=S)NC(C)c1ccc(OC)c(OC)c1 (stereo not given)	2	-1	-17	0	·	0
Cc1ccc(-c2ccc(=O)n(CC(=O)NCc3ccc(F)cc3)n2)cc1	-10	-1	-21	-4	-8	0
O=C(c1ccccc1F)N1CCOCC1	-10	0	-16	7	0	0
Cc1ccc(SC(C)C(=O)Nc2cccc(N(C)S(C)(=O)=O)c2)cc1 (stereo not given)	75*	2	-4	15	1	0
COCCCNc1nc2c(-c3ccc(Cl)cc3)nnn2c2ccccc12	16	1	25	-177	8	-1
COC(=O)c1cc(NC(=O)/C=C/c2ccccc2)ccc1O	-6	-1	-39	18	4	-1
Cc1cc(NC(=O)c2ccc(F)cc2F)n(-c2nc3ccccc3[nH]2)n1	13	-8	-21	-7	-13	0
CCN(CC)C(=S)NC(=O)Cc1ccccc1	-4	1	-32	2	-10	-3
CCCN1CCC(=NNC(=O)c2ccc(Br)o2)CC1	-9	39*	-65	-37	4	-1
CC1(C)Cc2c(sc(NC(=O)COc3cccc4ccccc34)c2C#N)C(C)(C)N1	-71	-60	24	-3	51*	·
Cc1ccc(C(=O)N/C(=C\c2ccccc2)C(=O)OCc2ccccc2)cc1	-13	2	8	1	-8	-4
CCSc1nnc(-c2cc(Br)ccc2NC(C)=O)c(=O)[nH]1	4	96*	-8	-4	-9	·
O=C(CSc1cn(Cc2cccc(F)c2)c2ccccc12)NCc1ccc(F)cc1	-10	6	62*	4	2	-3
NNc1nc2c(-c3ccc(Cl)cc3)nnn2c2ccccc12	8	3	12	68*	1	-3
CCO[C@H]1OC(C(N)=O)=C[C@@H](C)[C@@H]1CCCO	-3	0	-11	8	-8	1
Cc1cc(C)n(-c2nnc3n2N=C(c2c[nH]c4ccccc24)CS3)n1	-8	6	10	-1	8	0
O=S(=O)(Nc1cc(Sc2cccc3cccnc23)c(O)c2ccccc12)c1ccc(F)cc1	23	0	-28	51*	9	1
CSc1ccc(CN2CCN(C(=O)c3ccncc3)CC2)cc1	1	3	-14	-1	-5	1
CCCNc1nc2ccccc2c(=O)[nH]1	-19	2	-29	2	-4	-2
O=C(NC1CC1)c1ccc(C2SCC(=O)N2Cc2ccccc2)cc1 (stereo not given)	3	4	-23	6	5	0
COc1cccc([C@@H]2Oc3ccc(OC)cc3C(=O)[C@H]2OC(=O)N[C@H](C)C2CCCCC2)c1	-2	1	-8	-14	-1	-3
CCOc1cc(N2CCOCC2)c(OCC)cc1NC1=NCCCCC1	-6	2	-51	13	60*	-1
C/C(N)=C(/C#N)C(=O)CSc1nc2cc(Cl)ccc2s1	-2	-9	-13	53*	-21	-2
Cc1cccc(-n2c(SCC(=O)NCc3ccc4c(c3)OCO4)nc3ccccc3c2=O)c1	-7	-3	-22	-9	-17	-1
SMILES	14-3-3 Bad PPI	eIF4E 4G PPI	Mcl1 Bid PPI	Mcl1 Noxa PPI	NCF1 inh	Mcl-1 Bim block
O=C(Nc1cccc(C(=O)O)c1)/C(=C/c1ccc([N+](=O)[O-])cc1)NC(=O)c1ccccc1	-7	-2	-29	-8	-2	-2
CN(C)c1ccc(C(=O)OCC(=O)N2CCOCC2)cc1	3	-1	-10	1	1	-4
Cc1ccc(C(=O)O/N=C2\CCCc3ccccc32)cc1	7	2	-21	9	-4	-1
CC(=O)c1cccc(NC(=O)C(CC(C)C)NC(=O)C2CCCCC2)c1 (stereo not given)	-7	-5	-6	9	1	-1
CCOC(=O)c1c(-c2ccc(C)o2)csc1NC(=O)CN1CCN(CC)CC1	71*	-2	-21	19	-5	1
O=C(CNCc1ccncc1)Nc1cc(S(=O)(=O)N2CCCCC2)ccc1Cl	34	-1	55*	35	-9	-7
CCOC(=O)/C(C)=C1\NC(C)(C)Cc2ccccc21	33	1	-17	10	62*	-4
O=C(Oc1ccc(-c2cnc3ccccc3n2)cc1)c1cc([N+](=O)[O-])ccc1Cl	69	-1	32	-2	35*	-2
S=C1NCN(C2CCCCC2)CN1CCc1ccccc1	0	-1	-25	15	13	·
COc1ccc(C2/C=C\CN(C(=O)NC(C)C)CC(=O)N2Cc2ccc(F)cc2)cc1 (stereo not given)	0	-4	-60	-15	-1	·
Cn1c(=O)cc2c3c(c(N4CCCCC4)ccc31)C(=O)c1ccccc1-2	-30	-14	-38	26	34*	·
Cc1cccc(NC(=O)c2csnn2)n1	-16	1	-15	-3	-2	-2
CCn1c2ccccc2c2cc(NC(C)=O)ccc21	26	-12	16	18	-7	0
Cc1snnc1C(=O)NC(=S)Nc1ccccc1	5	-1	-23	5	-9	·
CCCOc1ccc(/C(O)=C2/C(=O)C(=O)N(CCCn3ccnc3)C2c2cccnc2)cc1 (stereo not given)	4	-2	-127	4	-10	·
CC1=C(C)C(C)=C(C#N)C(=C(C#N)C#N)N1	2	6	-10	37	-12	·
Cc1ccc2[nH]c(=O)c(COC(=O)C3CCCCC3)cc2c1	-14	1	-9	2	-8	·
CCOc1ccc(S(=O)(=O)N(CC(=O)N/N=C/c2ccc(-c3ccc([N+](=O)[O-])cc3)o2)c2ccccc2)cc1	56	16	33	65*	-32	6
CCN(CC)CCOC(=O)c1ccc(NC(=O)c2cn(-c3ccccc3)nc2-c2cccs2)cc1	2	9	-11	15	-29	1
Nn1c(SCC(=O)N2CCOCC2)nnc1C1CC1	-19	-1	-29	21	0	0
COc1ccc(C(=O)N2CCN(Cc3ccccc3C)CC2)cc1OC	53	-2	75*	12	-5	0
COc1cc(/C=C(\C#N)c2nc3ccc(C)cc3[nH]2)cc([N+](=O)[O-])c1O	3	5	-47	81*	-78	11
N#Cc1c(/N=C/c2ccco2)oc(-c2ccccc2)c1-c1ccccc1	93*[fluorescence artefact?]	2	3	20	-1	-1
